Screens deposited in PubChem by several laboratories.
FAS-TE inh = blocks the thioesterase domain of human fatty acid synthase. hit rate 0.67% among 360,000. AID 602261. inhibition, % at 15 µM. P49327. recombinant FAS-TE, OMFH fluorogenic substrate, fluorescence endpoint;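 active = compounds whose normalised, plate-corrected inhibition of enzyme fluorescence in the single-dose primary screen is 50% or more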;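 also: 0% = DMSO with enzyme and 100% = substrate without enzyme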
Target sequence (P49327 whole entry, looked up, the tested form may be a part): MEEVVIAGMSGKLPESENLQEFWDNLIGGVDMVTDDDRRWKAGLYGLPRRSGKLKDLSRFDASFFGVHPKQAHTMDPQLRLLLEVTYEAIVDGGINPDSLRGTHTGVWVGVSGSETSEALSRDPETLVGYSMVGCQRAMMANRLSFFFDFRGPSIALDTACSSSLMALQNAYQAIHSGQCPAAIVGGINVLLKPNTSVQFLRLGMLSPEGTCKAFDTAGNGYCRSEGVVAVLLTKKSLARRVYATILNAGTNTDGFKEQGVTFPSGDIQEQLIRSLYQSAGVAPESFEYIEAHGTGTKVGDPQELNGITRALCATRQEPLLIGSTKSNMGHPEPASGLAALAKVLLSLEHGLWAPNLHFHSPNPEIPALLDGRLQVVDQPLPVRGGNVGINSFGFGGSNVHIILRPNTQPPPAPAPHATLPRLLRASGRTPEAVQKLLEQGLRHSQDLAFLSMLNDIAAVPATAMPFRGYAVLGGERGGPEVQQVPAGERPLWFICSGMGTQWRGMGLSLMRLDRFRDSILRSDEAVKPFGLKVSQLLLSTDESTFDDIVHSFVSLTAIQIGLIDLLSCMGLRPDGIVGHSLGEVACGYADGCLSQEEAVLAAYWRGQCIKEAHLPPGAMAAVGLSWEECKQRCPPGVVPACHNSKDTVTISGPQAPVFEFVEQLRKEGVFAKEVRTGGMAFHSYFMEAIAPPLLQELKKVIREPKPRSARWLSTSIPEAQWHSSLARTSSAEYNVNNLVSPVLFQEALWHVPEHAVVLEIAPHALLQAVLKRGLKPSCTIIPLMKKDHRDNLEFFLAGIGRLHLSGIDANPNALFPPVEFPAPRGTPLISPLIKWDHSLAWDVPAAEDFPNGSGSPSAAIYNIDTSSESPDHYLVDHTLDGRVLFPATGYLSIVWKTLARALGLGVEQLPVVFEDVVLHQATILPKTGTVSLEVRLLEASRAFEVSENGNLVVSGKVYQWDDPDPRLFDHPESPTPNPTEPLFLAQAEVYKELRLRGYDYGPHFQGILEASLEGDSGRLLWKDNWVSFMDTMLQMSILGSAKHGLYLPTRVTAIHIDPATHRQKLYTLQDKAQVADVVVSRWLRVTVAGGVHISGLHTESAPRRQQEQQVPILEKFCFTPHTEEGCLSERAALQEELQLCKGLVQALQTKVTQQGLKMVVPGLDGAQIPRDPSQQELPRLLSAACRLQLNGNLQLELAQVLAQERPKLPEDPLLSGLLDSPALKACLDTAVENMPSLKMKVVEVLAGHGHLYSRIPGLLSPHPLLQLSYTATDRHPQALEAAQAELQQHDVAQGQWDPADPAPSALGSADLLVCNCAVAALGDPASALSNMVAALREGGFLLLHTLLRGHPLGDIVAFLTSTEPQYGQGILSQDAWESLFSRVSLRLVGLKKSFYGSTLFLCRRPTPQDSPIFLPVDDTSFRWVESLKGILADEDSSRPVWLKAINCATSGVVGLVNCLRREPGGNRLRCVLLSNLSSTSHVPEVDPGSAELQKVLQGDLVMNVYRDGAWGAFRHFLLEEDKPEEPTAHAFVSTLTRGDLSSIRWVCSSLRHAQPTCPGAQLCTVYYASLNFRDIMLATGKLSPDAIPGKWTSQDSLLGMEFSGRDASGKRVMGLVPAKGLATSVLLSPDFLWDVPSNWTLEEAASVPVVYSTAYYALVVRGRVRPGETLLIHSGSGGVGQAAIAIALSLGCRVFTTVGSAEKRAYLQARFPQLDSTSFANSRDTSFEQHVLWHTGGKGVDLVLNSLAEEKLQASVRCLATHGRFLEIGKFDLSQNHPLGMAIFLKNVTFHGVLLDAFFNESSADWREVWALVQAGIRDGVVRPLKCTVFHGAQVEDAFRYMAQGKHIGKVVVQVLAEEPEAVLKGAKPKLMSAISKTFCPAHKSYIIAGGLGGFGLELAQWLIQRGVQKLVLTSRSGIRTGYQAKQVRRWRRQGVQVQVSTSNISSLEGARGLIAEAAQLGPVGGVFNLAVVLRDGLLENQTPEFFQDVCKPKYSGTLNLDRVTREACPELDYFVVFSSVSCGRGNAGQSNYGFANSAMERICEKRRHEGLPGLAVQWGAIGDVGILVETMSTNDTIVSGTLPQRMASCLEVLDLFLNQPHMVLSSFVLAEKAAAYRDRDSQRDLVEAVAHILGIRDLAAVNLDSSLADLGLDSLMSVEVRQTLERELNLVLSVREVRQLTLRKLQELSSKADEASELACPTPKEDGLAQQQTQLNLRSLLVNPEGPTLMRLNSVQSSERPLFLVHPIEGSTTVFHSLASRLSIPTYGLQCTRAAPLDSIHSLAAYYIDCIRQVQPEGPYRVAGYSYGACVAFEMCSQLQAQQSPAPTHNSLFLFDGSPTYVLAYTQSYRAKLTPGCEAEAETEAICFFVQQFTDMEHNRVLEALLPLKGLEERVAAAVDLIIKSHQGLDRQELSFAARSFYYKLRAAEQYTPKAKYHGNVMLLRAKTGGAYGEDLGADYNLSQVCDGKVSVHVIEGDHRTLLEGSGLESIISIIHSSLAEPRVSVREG
CendR NRP1 mod = modulators of CendR peptide binding to human neuropilin-1; FAM-RPARPAR peptide binding to NRP-1, fluorescence polarization; inhibition, % at 25 µM; hit rate 0.85% among 360,000; AID 602438;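 active = inhibition or corrected inhibition above about 18%, plus a signal ratio from 0.5 to 1.5, limit read from the data, passing the limit was not always enough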
NadD inh = blocks S. aureus nicotinate mononucleotide adenylyltransferase | hit rate 0.78% among 360,000 | inhibition, % at 20 µM | purified NadD enzyme, colorimetric absorbance read-out; in the data active = inhibition above about 26%
CRFR2-BP antag = CRF-BP/CRF-R2 complex antagonism; HEK293 CRF-R2/CRF-BP, CRF-induced calcium fluorescence; inhibition, % at 11.8 µM; hit rate 0.59% among 350,000; AID 588475;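 active = inhibition of the ligand-induced calcium signal above about 50% at the single tested concentration, limit read from the data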
Myeloid diff 2 = compounds promoting myeloid differentiation; hit rate 1% among 360,000; calls only at 10 µM; ER-HoxA9 myeloid progenitors, lysozyme-GFP differentiation, flow cytometry;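 active = normalized GFP-positive differentiation at or above the plate's own cutoff, the solvent-only control mean plus 3 SD; inconclusive = no clear call, values can overlap the other calls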;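 also: cells exposed to compound for four days before flow analysis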
An asterisk follows results filed as active; i = inactive; ? = inconclusive; · = no result shown; + = active, no number. Shown are actives, neighbours in structure and some others; about 3.6% of the full set was active somewhere.

SMILES | FAS-TE inh | CendR NRP1 mod | NadD inh | CRFR2-BP antag | Myeloid diff 2
Cc1ccc(C(=O)N2CCN(c3ccc4c(c3)C3CC4CCN3C(=O)OCc3ccccc3)CC2)cc1 (stereo not drawn) | 12 | -3 | 7 | · | i
Cc1nc2ccccc2nc(C)c1=NOCc1ccccc1Cl | 8 | -9 | -7 | 51* | i
CCN1CCN(c2ccc(NC(=O)COc3ccc(Cl)cc3C)cc2)CC1 | 2 | 13 | -8 | -6 | i
COC(=O)Cn1c(=O)c(=O)n(CC(=O)OC)c2ccccc21 | -4 | -10 | -6 | 25 | i
CN(C)c1ccc(-c2ccnc3c2CC(C)(C(=O)NCC2CCOCC2)O3)cc1 (stereo not drawn) | -10 | 3 | -1 | · | i
Cc1ccc(OCC(=O)c2c(N)n(C)c(=O)n(C)c2=O)c([N+](=O)[O-])n1 | -7 | 21* | 3 | 0 | i
CCOC(=O)C1=C(CSc2nc(CC)c(C)cc2C#N)OC(N)=C(C#N)C1c1ccc(OC)cc1 (stereo not drawn) | 14 | -28 | 20 | -27 | +
CC1CN(Cc2c(O)ccc3c(=O)c(-c4ccccc4)coc23)CC(C)O1 (stereo not drawn) | -6 | 38* | 2 | -2 | i
CCOC(=O)C(C(=O)NCc1ccc(F)cc1)c1ncc(C(F)(F)F)cc1Cl (stereo not drawn) | 23 | 25* | -5 | -6 | ?
CC1=C(C(=O)N2CCCCCC2)CC(CC(=O)NCc2ccco2)C(=O)N1Cc1ccccc1 (stereo not drawn) | -9 | 5 | -8 | · | i
O=S1(=O)CC2SC(=S)N(c3ccccc3)C2C1 (stereo not drawn) | -4 | 4 | -10 | -5 | i
CCN(CC)CCN(C(=O)C1=COCCO1)c1nc2ccc(C)cc2s1 | -4 | -9 | -1 | 4 | +
Cc1ccc(S(=O)(=O)NCC(NCc2ccc(F)cc2)c2ccccc2)cc1 (stereo not drawn) | 26 | 1 | -6 | 17 | i
CC(=O)Nc1ccc(C2=NN(C)C(=NCc3ccccc3)SC2)cc1 | 6 | 30* | -9 | -1 | i
Cc1nnc(-c2cccc(Br)c2)c2cn(-c3ccccc3Cl)nc12 | 10 | -63 | 9 | -3 | i
CNC(=O)c1ccccc1Sc1ccccc1C#N | -2 | 32* | -1 | 7 | i
COc1ccc(C)cc1NC(=O)CN(C)C1CCCCC1 | 0 | 3 | -3 | 9 | i
CC(C)(C)OC(=O)N1CCC(Cc2cc(-c3cccnc3)no2)(C(=O)O)CC1 | -4 | 2 | 2 | -4 | +
CN(CC(=O)Nc1ccc(F)cc1)C(=O)c1ccc(-c2ccc(F)cc2)o1 | 8 | -4 | -2 | -30 | i
COc1ccc(Cc2nnc(N=Nc3c(O)[nH]c4ccc(Br)cc34)[nH]c2=O)cc1 | 3 | 4 | 38* | 39 | i
O=C(N/N=C/c1ccc2c(c1)OCO2)c1cccc2ccccc12 | 7 | 30* | 1 | -4 | i
CC(=O)NC(c1cc(Cl)c2ccccc2c1O)C(C)C (stereo not drawn) | 1 | 18 | -2 | 8 | +
CN(C)C1=C(Cl)C(=O)N(c2ccc(Cl)c(Cl)c2)C1=O | 2 | 8 | 3 | -10 | i
O=C(CN1C(=O)C2C3CC(C(Br)C3Br)C2C1=O)N1CCN(Cc2ccccc2)CC1 (stereo not drawn) | -4 | -2 | -8 | -39 | i
COc1cc2ccccc2nn1 | -4 | 6 | -6 | -1 | i
SMILES | FAS-TE inh | CendR NRP1 mod | NadD inh | CRFR2-BP antag | Myeloid diff 2
CC(=O)N1CCC(c2nc3ccccc3n2C(C)C(=O)NCc2ccccc2)CC1 (stereo not drawn) | · | 5 | · | · | i
O=[N+]([O-])c1cccc(/C=N/Nc2nc(N3CCOCC3)nc(N3CCOCC3)n2)c1 | 12 | 8 | -3 | -3 | i
Cc1ccc(Nc2nc3c([nH]2)c(=O)n(C)c(=O)n3C)cc1 | -7 | -3 | -5 | -8 | i
NC(=O)COC(=O)c1cccc(S(=O)(=O)N2CCCCC2)c1 | 2 | 1 | -10 | 86* | i
c1ccc2c(c1)Cn1nc(Cc3nc4c(s3)CCCC4)nc1-2 | 0 | 1 | 10 | -5 | i
CC[n+]1c(/C=C/Nc2ccccc2)oc2ccccc21 | -13 | -77 | 1 | -8 | +
COc1ccc(Cl)cc1NC(=O)C1CC(=O)N(C2CCCCC2)C1 (stereo not drawn) | 6 | -2 | 3 | -30 | +
O=C(COC(=O)c1ccc(Cl)c(S(=O)(=O)N2CCCCC2)c1)NC1CCCCC1 | 7 | -1 | -2 | -5 | i
CCCCNC(=S)N1CCn2cccc2C1c1ccccc1 (stereo not drawn) | 14 | 27* | -4 | -7 | i
CCOC(=O)C1CCN(CC(O)COc2ccc(C(C)(C)C)cc2)CC1 (stereo not drawn) | -10 | -12 | -1 | -11 | +
COc1ccc(C(C)=O)cc1Cn1c(C)c(C(=O)NCc2ccc(C(C)C)cc2)sc1=O | 35 | -18 | -3 | · | +
O=C(O)CSc1nnc(-c2ccc(Cl)cc2Cl)n1-c1ccc(Cl)cc1 | -8 | 26* | 5 | 5 | i
COc1ccc(C(=O)NC2CCCCCC2)cc1S(=O)(=O)N1CCCC1 | -5 | 10 | -3 | 1 | i
Cc1ccc(C2CC(=O)Nc3c2ccc2ccccc32)cc1[N+](=O)[O-] (stereo not drawn) | 28 | 4 | -1 | -92 | i
Cc1ccc(CC(=O)Nc2cc(C)on2)cc1 | 3 | 4 | -2 | -14 | i
CCC(COC)NCc1cn(-c2ccc(F)cc2F)nc1-c1ccccc1C (stereo not drawn) | -2 | 26* | -3 | -12 | i
COc1cccc(-c2nc(N3CCCCC3)c3ccccc3n2)c1O | 37 | 1 | 0 | -6 | i
O=C(Cn1ccc(NC(=O)OCc2ccccc2)nc1=O)NCc1ccc2[nH]ccc2c1 | -6 | 24* | 5 | -4 | i
COc1ccc(CCC(=O)N2c3ccccc3N=C(c3ccc(C(F)(F)F)cc3)C2C(=O)NC(C)C)cc1 (stereo not drawn) | · | -1 | · | · | i
COc1cc(NCCCCC(C)N)c2nccc(C)c2c1 (stereo not drawn) | -11 | 9 | -73 | -1 | i
O=C(NC[C@H]1CCCO1)c1cccc2c1C(=O)c1ccc(-c3ccc(F)cc3OCc3ccccc3)cc1S2(=O)=O | 30 | -4 | 17 | 2 | i
CC1CC(OC(=O)C2CCN(S(=O)(=O)c3ccc(F)cc3)CC2)C(=O)O1 (stereo not drawn) | -6 | 1 | -2 | -1 | i
CCS(=O)(=O)c1nc(S(=O)(=O)c2ccc(C)cc2)c(N2CCCCCC2)s1 | 13 | -11 | -8 | -6 | i
CCN(CC)S(=O)(=O)c1ccc(N2CCCCC2)c(NC(=O)/C(C#N)=C/c2ccc(OC)cc2)c1 | 33 | -36 | 13 | 14 | +
O=C(O)c1cc(NN=C2c3ccccc3-c3ccccc32)ccc1Cl | 12 | -16 | 6 | 50* | i
N#Cc1c(/N=C/c2ccc(-c3ccccc3C(=O)O)o2)sc2c1CCCC2 | 0 | -13 | -4 | 16 | i
Cc1onc(-c2ccccc2Cl)c1C(=O)N1CCOC12CCCCC2 | -2 | 3 | -2 | -6 | i
